Values joined by “and” are separate entries in the source; they are usually repeats but may differ in a detail not shown here. Equal entries are not always repeated. Hit rate of the full screen: of about 5,500 compounds, about 2,000 (36%) were called active. Not shown: some 18% with an inconclusive outcome. The list shows a part of the results. Unmarked numbers belong to inactive results. No stated cut-off is given here; in the data, active means normalized growth mostly below about 0.91 (no sharp cut-off); inconclusive means no clear call, values can overlap the other calls; inactive means mostly above about 0.92.
Experiment: chemical genetic growth profiling, strain panel (AID 1159580);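 further: tested at 20 µM; growth read once vehicle control cultures reached saturation at 30 °C; 1 = growth at the plate median or of vehicle wells; lower values mean less growth of the strain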
Conditions: S. cerevisiae deletion strains, growth OD

C=C(C)[C@H]1COc2cc3oc(=O)ccc3cc2O1
normalized growth (locus YAL021C, strain ccr4, hits give low values): 0.52 (active)
normalized growth (locus YAL026C, strain drs2, hits give low values): 0.51 (active)
normalized growth (locus YAL030W, strain snc1, hits give low values): 0.933
normalized growth (locus YBL061C, strain skt5, hits give low values): 0.213 (active)
normalized growth (locus YBR009C, strain hhf1, hits give low values): 0.811 (active)
normalized growth (locus YBR021W, strain FUR4, hits give low values): 0.116 (active)
normalized growth (locus YBR023C, strain chs3, hits give low values): 0.339 (active)
normalized growth (locus YBR171W, strain sec66, hits give low values): 0.938
normalized growth (locus YBR229C, strain ROT2, hits give low values): 0.956
normalized growth (locus YBR231C, strain swc5, hits give low values): 0.786 (active)
normalized growth (locus YBR279W, strain paf1, hits give low values): 0.931 (active)
normalized growth (locus YCL011C, strain gbp2, hits give low values): 0.852 (active)
normalized growth (locus YCL016C, strain dcc1, hits give low values): 0.736 (active)
normalized growth (locus YCL029C, strain bik1, hits give low values): 0.72 (active)
normalized growth (locus YCL061C, strain MRC1, hits give low values): 0.793 (active)
normalized growth (locus YCL069W, strain vba3, hits give low values): 0.783 (active)
normalized growth (locus YCR088W, strain abp1, hits give low values): 0.814 (active)
normalized growth (locus YDL005C, strain med2, hits give low values): 0.959
normalized growth (locus YDL035C, strain GPR1, hits give low values): 0.491 (active)
normalized growth (locus YDL040C, strain nat1, hits give low values): 0.957
normalized growth (locus YDL074C, strain BRE1, hits give low values): 0.465 (active)
normalized growth (locus YDL101C, strain DUN1, hits give low values): 0.36 (active)
normalized growth (locus YDL185W, strain tfp1, hits give low values): 0.924
normalized growth (locus YDL192W, strain arf1, hits give low values): 0.111 (active)
normalized growth (locus YDR001C, strain nth1, hits give low values): 0.956
normalized growth (locus YDR069C, strain doa4, hits give low values): 0.888 (active)
normalized growth (locus YDR101C, strain arx1, hits give low values): 0.724 (active)
normalized growth (locus YDR137W, strain rgp1, hits give low values): 0.279 (active)
normalized growth (locus YDR150W, strain NUM1, hits give low values): 0.53 (active)
normalized growth (locus YDR159W, strain sac3, hits give low values): 0.905
normalized growth (locus YDR162C, strain NBP2, hits give low values): 0.0606 (active)
normalized growth (locus YDR195W, strain ref2): 1.05
normalized growth (locus YDR297W, strain sur2, hits give low values): 0.956
normalized growth (locus YDR318W, strain mcm21, hits give low values): 0.62 (active)
normalized growth (locus YDR334W, strain swr1, hits give low values): 0.921
normalized growth (locus YDR335W, strain msn5, hits give low values): 0.857 (active)
normalized growth (locus YDR388W, hits give low values): 0.515 (active)
normalized growth (locus YDR392W, strain spt3, hits give low values): 0.775
normalized growth (locus YDR502C, strain sam2, hits give low values): 0.387 (active)
normalized growth (locus YEL003W, strain gim4, hits give low values): 0.911 (active)
normalized growth (locus YEL037C, strain rad23, hits give low values): 0.956
normalized growth (locus YEL061C, strain CIN8 (second series), hits give low values): 0.447 (active)
normalized growth (locus YER015W, strain faa2, hits give low values): 0.9 (active)
normalized growth (locus YER016W, strain bim1, hits give low values): 0.791 (active)
normalized growth (locus YER110C, hits give low values): 0.747 (active)
normalized growth (locus YER111C, strain swi4, hits give low values): 0.961
normalized growth (locus YER155C, strain BEM2 (second series), hits give low values): 0.444 (active)
normalized growth (locus YER155C, strain BEM2, hits give low values): 0.879 (active)
normalized growth (locus YER167W, strain BCK2, hits give low values): 0.671 (active)
normalized growth (locus YFR010W, strain ubp6, hits give low values): 0.945
normalized growth (locus YGL078C, strain dbp3, hits give low values): 0.993
normalized growth (locus YGL086W, strain mad1, hits give low values): 0.578 (active)
normalized growth (locus YGL167C, strain pmr1, hits give low values): 0.995
normalized growth (locus YGL173C, strain kem1, hits give low values): 0.906
normalized growth (locus YGL227W, strain vid30, hits give low values): 0.932
normalized growth (locus YGL240W, strain doc1, hits give low values): 0.756 (active)
normalized growth (locus YGL248W, strain PDE1, hits give low values): 0.385 (active)
normalized growth (locus YGL253W, strain hxk2, hits give low values): 0.466 (active)
normalized growth (locus YGR135W, strain pre9, hits give low values): 0.574 (active)
normalized growth (locus YGR252W, strain gcn5, hits give low values): 0.28 (active)
normalized growth (locus YHR013C, strain ard1, hits give low values): 0.692 (active)
normalized growth (locus YHR027C, strain rpn1, hits give low values): 0.929
normalized growth (locus YHR030C, strain SLT2, hits give low values): 0.272 (active)
normalized growth (locus YHR079C, strain IRE1 (second series), hits give low values): 0.967
normalized growth (locus YHR079C, strain IRE1, hits give low values): 1.01
normalized growth (locus YHR094C, strain hxt1, hits give low values): 0.948
normalized growth (locus YHR129C, strain ARP1, hits give low values): 0.554 (active)
normalized growth (locus YHR142W, strain chs7, hits give low values): 0.148 (active)
normalized growth (locus YHR200W, strain rpn10, hits give low values): 0.572 (active)
normalized growth (locus YIL066C, strain RNR3, hits give low values): 0.407 (active)
normalized growth (locus YIL073C, strain SPO22, hits give low values): 0.16 (active)
normalized growth (locus YIL125W, strain kgd1, hits give low values): 0.916 (active)
normalized growth (locus YIR030C, strain dcg1, hits give low values): 0.819 (active)
normalized growth (locus YJL092W, strain hpr5, hits give low values): 0.903 (active)
normalized growth (locus YJL095W, strain BCK1 (second series), hits give low values): 0.107 (active)
normalized growth (locus YJL095W, strain BCK1, hits give low values): 0.0661 (active) and 0.314 (active)
normalized growth (locus YJL115W, strain asf1, hits give low values): 0.977
normalized growth (locus YJL129C, strain trk1, hits give low values): 0.452 (active)
normalized growth (locus YJL134W, strain LCB3, hits give low values): 0.934
normalized growth (locus YJL154C, strain vps35, hits give low values): 0.958
normalized growth (locus YJL164C, strain tpk1, hits give low values): 0.871 (active)
normalized growth (locus YJL166W, strain qcr8, hits give low values): 0.662 (active)
normalized growth (locus YJL168C, strain set2, hits give low values): 0.887 (active)
normalized growth (locus YJL187C, strain SWE1 (second series), hits give low values): 0.635 (active)
normalized growth (locus YJL187C, strain SWE1, hits give low values): 0.886 (active)
normalized growth (locus YJR043C, strain POL32, hits give low values): 0.249 (active)
normalized growth (locus YJR066W, strain TOR1, hits give low values): 0.926
normalized growth (locus YKL009W, strain mrt4, hits give low values): 0.965
normalized growth (locus YKL068W, hits give low values): 0.985
normalized growth (locus YKL085W, strain MDH1 (second series), hits give low values): 0.972
normalized growth (locus YKL085W, strain MDH1, hits give low values): 0.972
normalized growth (locus YKL160W, strain elf1, hits give low values): 0.749 (active)
normalized growth (locus YKR001C, strain vps1, hits give low values): 0.0831 (active)
normalized growth (locus YKR026C, strain gcn3, hits give low values): 0.979
normalized growth (locus YKR091W, strain srl3, hits give low values): 0.973
normalized growth (locus YLL001W, strain dnm1, hits give low values): 0.868 (active)
normalized growth (locus YLL026W, hits give low values): 0.966
normalized growth (locus YLL041C, strain sdh2, hits give low values): 0.989
normalized growth (locus YLR027C, strain aat2, hits give low values): 0.935
normalized growth (locus YLR039C, strain RIC1, hits give low values): 0.12 (active)
normalized growth (locus YLR058C, strain SHM2, hits give low values): 0.571 (active)
normalized growth (locus YLR102C, strain apc9, hits give low values): 0.863 (active)
normalized growth (locus YLR113W, strain HOG1, hits give low values): 0.996
normalized growth (locus YLR221C, strain rsa3, hits give low values): 0.898 (active)
normalized growth (locus YLR258W, strain gsy2, hits give low values): 0.902 (active)
normalized growth (locus YLR262C, strain YPT6 (second series), hits give low values): 0.23 (active)
normalized growth (locus YLR262C, strain YPT6, hits give low values): 0.166 (active)
normalized growth (locus YLR268W, strain sec22, hits give low values): 0.597 (active)
normalized growth (locus YLR320W, strain mms22, hits give low values): 0.75 (active)
normalized growth (locus YLR330W, strain CHS5, hits give low values): 0.0549 (active)
normalized growth (locus YLR342W, strain FKS1 (second series), hits give low values): 0.075 (active)
normalized growth (locus YLR342W, strain FKS1, hits give low values): 0.0723 (active)
normalized growth (locus YLR357W, strain rsc2, hits give low values): 0.538 (active)
normalized growth (locus YLR370C, strain arc18, hits give low values): 0.657 (active)
normalized growth (locus YLR371W, strain rom2, hits give low values): 0.123 (active)
normalized growth (locus YLR384C, strain iki3, hits give low values): 0.993
normalized growth (locus YLR418C, strain cdc73, hits give low values): 0.18 (active)
normalized growth (locus YML016C, strain PPZ1, hits give low values): 0.548 (active)
normalized growth (locus YML032C, strain rad52, hits give low values): 0.555 (active)
normalized growth (locus YML120C, strain ndi1, hits give low values): 0.972
normalized growth (locus YML124C, strain tub3, hits give low values): 0.805 (active)
normalized growth (locus YMR058W, strain fet3, hits give low values): 0.838 (active)
normalized growth (locus YMR078C, strain ctf18, hits give low values): 0.871 (active)
normalized growth (locus YMR125W, strain sto1, hits give low values): 0.982
normalized growth (locus YMR129W, hits give low values): 0.989
normalized growth (locus YMR205C, strain PFK2, hits give low values): 0.776 (active)
normalized growth (locus YMR223W, strain ubp8, hits give low values): 0.514 (active)
normalized growth (locus YMR231W, strain pep5, hits give low values): 0.114 (active)
normalized growth (locus YMR307W, strain GAS1, hits give low values): 0.192 (active)
normalized growth (locus YNL067W, strain RPL9B, hits give low values): 0.841 (active)
normalized growth (locus YNL071W, strain lat1, hits give low values): 0.827 (active)
normalized growth (locus YNL153C, strain GIM3, hits give low values): 0.223 (active)
normalized growth (locus YNL183C, strain NPR1, hits give low values): 0.925
normalized growth (locus YNL209W, strain ssb2, hits give low values): 0.93
normalized growth (locus YNL233W, strain BNI4, hits give low values): 0.408 (active)
normalized growth (locus YNL248C, strain rpa49, hits give low values): 0.932
normalized growth (locus YNL250W, strain rad50, hits give low values): 0.995
normalized growth (locus YNL271C, strain bni1, hits give low values): 0.846 (active)
normalized growth (locus YNL298W, strain CLA4, hits give low values): 0.839 (active)
normalized growth (locus YNL307C, strain MCK1, hits give low values): 0.37 (active)
normalized growth (locus YNL322C, strain KRE1 (second series), hits give low values): 0.918
normalized growth (locus YNR049C, strain mso1, hits give low values): 0.923
normalized growth (locus YNR052C, strain pop2, hits give low values): 0.273 (active)
normalized growth (locus YOL012C, strain htz1): 0.694
normalized growth (locus YOL147C, strain pex11, hits give low values): 0.757 (active)
normalized growth (locus YOR001W, strain rrp6, hits give low values): 0.956
normalized growth (locus YOR061W, strain CKA2, hits give low values): 0.135 (active)
normalized growth (locus YOR069W, strain VPS5, hits give low values): 0.687 (active)
normalized growth (locus YOR070C, strain gyp1, hits give low values): 0.736 (active)
normalized growth (locus YOR080W, strain dia2, hits give low values): 0.921
normalized growth (locus YOR083W, strain WHI5, hits give low values): 0.728 (active)
normalized growth (locus YOR106W, strain vam3, hits give low values): 0.387 (active)
normalized growth (locus YOR136W, strain idh2, hits give low values): 0.867 (active)
normalized growth (locus YOR144C, strain elg1, hits give low values): 0.833 (active)
normalized growth (locus YOR184W, strain ser1, hits give low values): 0.387 (active)
normalized growth (locus YOR231W, strain MKK1, hits give low values): 0.978
normalized growth (locus YOR265W, strain rbl2, hits give low values): 0.881 (active)
normalized growth (locus YOR270C, strain vph1, hits give low values): 0.374 (active)
normalized growth (locus YOR290C, strain snf2, hits give low values): 0.888
normalized growth (locus YOR316C, strain cot1, hits give low values): 0.991
normalized growth (locus YPL051W, strain arl3, hits give low values): 0.232 (active)
normalized growth (locus YPL078C, strain atp4, hits give low values): 0.755 (active)
normalized growth (locus YPL106C, strain sse1, hits give low values): 0.709 (active)
normalized growth (locus YPL240C, strain hsp82, hits give low values): 0.966
normalized growth (locus YPL241C, strain CIN2, hits give low values): 0.286 (active)
normalized growth (locus YPL256C, strain CLN2, hits give low values): 1.03
normalized growth (locus YPR119W, strain clb2, hits give low values): 0.354 (active)
normalized growth (locus YPR141C, strain kar3, hits give low values): 0.988
normalized growth (locus YPR163C, strain tif3, hits give low values): 0.889 (active)
normalized growth (locus YPR167C, strain met16, hits give low values): 0.766 (active)
normalized growth (strain wtn01, hits give low values): 0.468 (active)
